Results taken from PubChem BioAssay AID686979 (National Center for Advancing Translational Sciences (NCATS), 2013).
The whole screen tested about 420,000 compounds, of which about 50,000 (12%) were called active. Roughly 26% stayed inconclusive and do not appear here. For the sample, actives were picked, then their nearest neighbours and some compounds at random. Values without a mark were called inactive. Calls follow the shape of the dose curve; as a rule, active = well fitted inhibition curve with a large enough effect; inconclusive = small, poorly fitted or top-dose-only effect; inactive = flat fitted curve, though single readings scatter.

Test: qHTS for Inhibitors of human tyrosyl-DNA phosphodiesterase 1 (TDP1): qHTS in cells in presence of CPT; also: nearly all actives have a fitted effect of over 55% in size
Details: chicken DT40 Tdp1-/-;hTDP1 cells + 20 nM CPT, ATP luminescence, 48 h; series mostly up to 46.2 µM; activity change, negative = growth inhibition: at the top concentration
Summary of the method: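 Cell growth measured by CellTiter-Glo luminescence after a minimum 48 h, 37 C compound exposure with 20 nM CPT in Tdp1-knockout DT40 cells stably expressing hTDP1, seeded 400/well; qHTS titration format.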
% is scaled to controls: 0 for no effect and ±100 for the full control effect; potency is read from the fitted curve at half-maximal effect.

Row | SMILES | activity change, negative = growth inhibition | Potency
1 | COc1ccccc1C(C)NC(=O)Cc1ccsc1 (stereo not given) | -5.69% | –
2 | O=C(COC(=O)c1cccc(Cl)c1)NC1CCCCCCC1 | -6.99% | –
3 | O=C(Cc1cccs1)Nc1ccc([N+](=O)[O-])cc1 | -28.9% | –
4 | COC(=O)C1CCN(C(=O)NC2CC(=O)N(c3ccc4c(c3)OCCO4)C2)CC1 (stereo not given) | 1.67% | –
5 | CC1COc2ccccc2N1C(=O)c1ccc(F)cc1 (stereo not given) | -11.6% | –
6 | Cc1cc(C(F)F)nn1CC(=O)NC1CCCCCC1 | 3.43% | –
7 | Cc1ccc(NNC(=O)c2cccs2)cc1Cl | -23.8% | –
8 | C/C(=N\NS(=O)(=O)c1ccc(Cl)cc1)c1ccc(NC(=O)c2ccco2)cc1 | -3.84% | –
9 | C=CCN1CN(S(=O)(=O)c2ccc(OC)cc2)c2nc3ccccc3nc21 | -28.3% | –
10 | Cn1nccc1C(=O)NC1CCCc2c1cnn2-c1ccccc1F (stereo not given) | – | 4.61 µM (active)
11 | CN(CC(=O)Nc1cccc(F)c1)C(=O)C1CSC2(C)CCC(=O)N12 (stereo not given) | 5.41% | –
12 | CC(=O)Nc1ccc(S(=O)(=O)Nc2nc(-c3ccc(C(C)(C)C)cc3)cs2)cc1 | -4.81% | –
13 | CNc1nc(Nc2ccc(C)c(Cl)c2)nc(N)c1[N+](=O)[O-] | 0.15% | –
14 | CCN(CCN(C)C)C(=O)c1ccc2nc(C)c(N(C)C(=O)CCc3ccccc3)n2c1 | 13.7% | –
15 | CN(Cc1ccccc1)C(=O)[C@@H]1CCCN1C(=O)[C@@H]1CCCN1C(=O)c1c(F)cccc1F | – | inactive
16 | COc1cc(/C=C2/C(=O)ON=C2C)ccc1OCc1ccccc1F | – | 11.6 µM (active)
17 | CCOc1ccc(S(=O)(=O)N2CCC(C(=O)NCc3ccccn3)CC2)cc1Cl | 1.14% | –
18 | CCCCC(NC(=O)c1cccc(Br)c1)C(=O)O (stereo not given) | 2.45% | –
19 | O=C(NCC(=O)N1CCCC(C(F)(F)F)C1)c1ccccc1F (stereo not given) | -11.4% | –
20 | COc1ccc(-c2cc(C(=O)N(C)Cc3ccc(OC)c(OC)c3OC)c3ccccc3n2)cc1OC | – | 16.4 µM (active)
21 | O=C(O)c1ccc(/C=N/NC(=S)NCc2ccccc2)cc1 | 5.08% | –
22 | Cc1ccc(-c2noc(-c3nnn(-c4cccc(C(F)(F)F)c4)c3N)n2)cc1 | -7.25% | –
23 | COC(=O)Cc1nc2c(N)nc(N)nc2[nH]c1=O | 1.28% | –
24 | COCCn1c(C)cc(C(=O)CSc2ncnc3sc4c(c23)CCC4)c1C | -11.5% | –
25 | O=C(NCCO)C(=O)NCC(c1ccc2c(c1)OCO2)N1CCN(c2ccc(F)cc2)CC1 (stereo not given) | 2.47% | –
26 | COC(=O)c1ccc(NS(=O)(=O)c2cc3c4c(c2)C(C)C(=O)N4CCC3)cc1 (stereo not given) | -7.26% | –
27 | CCOc1ccc(N(CC(=O)NC2CCCCCC2)S(=O)(=O)c2c(C)[nH]c(=O)[nH]c2=O)cc1 | 10.3% | –

Row | SMILES | activity change, negative = growth inhibition | Potency
28 | COc1ccccc1-n1c(SCC(=O)Nc2cccc(C(=O)O)c2)nnc1-c1ccccc1O | -3.19% | –
29 | COc1ccc(-c2nc3cc([N+](=O)[O-])ccc3o2)cc1OC | 27.4% | –
30 | COc1ccccc1C(=O)NC(=S)Nc1ccccc1N1CCCCC1 | -23.6% | –
31 | CCCc1cc(=O)[nH]c2nnc(SCC(=O)Nc3nnc(SCC)s3)n12 | 7.93% | –
32 | CN(C)S(=O)(=O)c1cc(NC(=O)CN2C(=O)NC3(CCCc4ccccc43)C2=O)ccc1Cl (stereo not given) | – | 16.4 µM (active)
33 | CCOc1ccccc1-c1cc(C(=O)N2CCOCC2)c2ccccc2n1 | -24.5% | –
34 | CN(CC(=O)NC(=O)Nc1ccccc1F)Cc1ccccc1 | -15.6% | –
35 | COc1ccc(C)cc1Nc1n[n+](-c2ccccc2)c(-c2cccc(Cl)c2Cl)s1 | – | 13 µM (active)
36 | O=C1OC(Cc2ccccc2)C(c2ccccc2)C1=O (stereo not given) | -6.46% | –
37 | Cc1csc[n+]1CCC1CCCCC1 | – | 20 µM (active)
38 | Cc1cc(C)cc(C(=O)OCC(=O)NCCNC(=O)COC(=O)c2cc(C)cc(C)c2)c1 | -13.7% | –
39 | COc1cccc(C(=O)NC2(C(F)(F)F)C(=O)Nc3c2c(=O)[nH]c(=O)n3-c2ccc(C)cc2)c1 (stereo not given) | – | 25.9 µM (active)
40 | COc1cc(C(F)(F)F)c(C(=O)N(C)c2ccc(Cl)cc2)cn1 | -27.9% | –
41 | CCc1ccc(NC(=O)NC(C)c2ccc3c(c2)OCO3)cc1 (stereo not given) | -12.2% | –
42 | COc1ccccc1/C=N/Nc1nc(C)c(C(C)=O)s1 | -19.1% | –
43 | COc1ccc(-c2nnc(-c3ccc4ccccc4c3)o2)cc1 | -22.7% | –
44 | COc1ccc(C2/C(=C(/O)c3ccc(OC(C)C)cc3)C(=O)C(=O)N2CCCN2CCOCC2)cc1 (stereo not given) | -2.53% | –
45 | Cc1ccc(C(=O)NC2CCN(C(=O)Nc3ccccc3Cl)CC2)cc1 | -7.58% | –
46 | Cc1cc(NS(=O)(=O)c2ccc(NC(=O)c3ccccc3C)cc2)nc(C)n1 | -10.1% | –
47 | CC(=O)N1CCc2cc(S(=O)(=O)NC3CCCCC3)ccc21 | -29.4% | –
48 | COc1cccc(OCc2nnc3n2N=C(c2ccccc2)C(CC(=O)O)S3)c1 (stereo not given) | 0.703% | –
49 | CCOCCCNC(=O)C(NC(=O)CNC(=O)c1ccccc1)c1ccc(C)cc1 (stereo not given) | -2.56% | –
50 | CCOC(=O)N1CCN(C(=O)c2ccc3c(=O)n(CCc4ccc(OC)c(OC)c4)c(=O)[nH]c3c2)CC1 | – | 20.6 µM (active)
51 | COc1ccccc1C(CNC(=O)c1ccc(C)c(S(=O)(=O)N2CCCCC2)c1)N(C)C (stereo not given) | -24.5% | –
52 | COc1ccc(S(=O)(=O)N2CCCCCC2)cc1C(=O)N(C)Cc1cccc(OC)c1OC | -28.8% | –
53 | COc1ccccc1CN1CCN(Cc2cc(OC)c(OC)cc2OC)CC1 | -3.91% | –
54 | Cc1ccc(S(=O)(=O)N2CCN(C(=O)COC(=O)CNC(=O)c3ccc(C(C)(C)C)cc3)CC2)c(C)c1 | -6.02% | –

Row | SMILES | activity change, negative = growth inhibition | Potency
55 | O=C1c2cccc3cccc(c23)C(=O)N1c1cccc(O)c1 | -18.4% | –
56 | COc1ccc(NC(=O)c2oc3ccc(S(=O)(=O)N4CCOCC4)cc3c2C)cc1 | – | 11.6 µM (active)
57 | O=S(=O)(c1cccc(-c2cn3ccccc3n2)c1)N1CCCC1 | -20.9% | –
58 | Cc1cc(C)c2c(NC(=O)C3CC3)nn(C)c2n1 | -6.29% | –
59 | O=C(Oc1ccc(-c2nc(-c3ccccn3)no2)cc1)c1ccccc1 | – | 8.2 µM (active)
60 | O=C(N[C@H]1CC[C@H](CC(=O)N2CCCCC2)O[C@@H]1CO)c1cccc(F)c1 | -29.4% | –
61 | COc1cc(CN(C(=O)c2ccccc2Br)c2ccccn2)cc(OC)c1OC | – | 18.4 µM (active)
62 | Cc1ccc(Oc2cnn(-c3ccccc3)c(=O)c2Br)cc1 | -24% | –
63 | Cc1ccc(S(=O)(=O)/N=C(/Nc2ccccn2)c2ccc(Cl)cc2)cc1 | -19.3% | –
64 | CCCc1cc(=O)n2[nH]c(NCc3ccc(CC)cc3)nc2n1 | -1.57% | –
65 | CN(C)CCNC(=O)c1[nH]nc2c1CCc1ccccc1-2 | 7.41% | –
66 | CCn1c(SCC(=O)N/N=C/c2ccccc2OCC(=O)O)nnc1-c1ccc(C(C)(C)C)cc1 | 9.93% | –
67 | CC(C)c1nnc(NC(=O)COC(=O)/C=C/c2ccc([N+](=O)[O-])cc2)s1 | -4.05% | –
68 | COc1ccc(C(=O)OCC(=O)Nc2cccc(C(C)=O)c2)cc1OC | -1.13% | –
69 | CC1Cc2cc(S(=O)(=O)CCC(=O)Nc3ccc(F)c(Cl)c3)ccc2N1C(=O)C1CC1 (stereo not given) | – | 10.3 µM (active)
70 | CCCc1[nH]nc2c1C(c1ccc(Br)s1)C(C#N)=C(N)O2 (stereo not given) | – | 6.51 µM (active)
71 | Brc1cc(/C=N/n2cnnc2)oc1Br | -27.2% | –
72 | CC(=O)Nc1cc(C(=O)NCc2ccc(F)cc2Cl)ccc1Sc1ccc(Cl)cc1 | – | 20.6 µM (active)
73 | Cc1ccc(C)c(N2CCN(C(=O)CCCCn3c(=O)[nH]c4ccccc4c3=O)CC2)c1 | – | 16.4 µM (active)
74 | COc1ccc(C(=NN)c2ccc(OC)cc2)cc1 | 4.73% | –
75 | Cc1c(C(=O)NCCN(C)C)oc2ccc(S(=O)(=O)N3CCCC3)cc12 | 1.87% | –
76 | CCOc1cc(/C=N/NC(=O)c2cccc(S(=O)(=O)N3CCOCC3)c2)ccc1OCC(=O)N(C)C | 0.118% | –
77 | COc1cc2c(cc1NC(=O)CN1CCN(S(=O)(=O)c3ccc(F)cc3)CC1)oc1ccccc12 | -14.8% | –
78 | O=C1NC[C@H](CCCCN2C[C@H](Cc3ccc(O)cc3)N(CCc3ccccc3)C(=O)C2=O)N(CCc2ccccc2)C1=O | 6.06% | –
79 | O=[N+]([O-])c1cc(S(=O)(=O)Nc2cccc(Cl)c2)ccc1N=Nc1c(O)[nH]c2ccccc12 | – | 20.6 µM (active)
80 | Cc1ccc(-c2cn3c(n2)sc2cc(C(=O)NCCCc4ccccc4)ccc23)cc1 | – | 14.6 µM (active)
81 | COc1cccc(-c2sc3ccc(OC)cc3c2-c2ccc(OCCN3CCCCC3)cc2)c1 | – | 18.4 µM (active)

Row | SMILES | activity change, negative = growth inhibition | Potency
82 | COc1ccc(CNC(=O)Cn2nnc(-c3ccc(S(C)(=O)=O)cc3)n2)cc1 | 1.87% | –
83 | CC1CCCCN1CCCNc1ccc(C(CC(N)=O)NC(=O)c2ccccc2)cc1[N+](=O)[O-] (stereo not given) | 8.16% | –
84 | CCNC(=O)CC1C(=O)N(c2ccc(OC)cc2)C(=O)N1CCOC (stereo not given) | -3.13% | –
85 | COc1ccc(NC(=O)CNc2cc(S(=O)(=O)N3CCOCC3)ccc2N2CCOCC2)c(OC)c1 | -1.41% | –
86 | COc1cccc(CNc2nc(NCc3cccs3)nc3ccsc23)c1 | – | 23.1 µM (active)
87 | CCCN=C1N(C)C[C@@H]2[C@@H]3C(=O)N(Cc4ccccc4)C(=O)[C@@H]3[C@](C)(C(=O)OC)N12 | 17.2% | –
88 | COc1ccc(NC(=O)CCNS(=O)(=O)c2ccc3c(c2)c(=O)n(C)c(=O)n3C)cc1OC | 1.91% | –
89 | Cc1[nH]c2ccccc2c1C(=O)C(=O)NCc1nnnn1-c1cccc(F)c1 | -21.2% | –
90 | CC(Oc1ccc(Cl)cc1)C(=O)Nc1ncccn1 (stereo not given) | -7.6% | –
91 | O=CNc1cc(-c2ccc(C(=O)N3CCOCC3)cc2)cn2c(-c3ccc(F)cc3)cnc12 | – | 20.6 µM (active)
92 | CCOc1ccccc1C1CC(c2cccc(NS(C)(=O)=O)c2)=NN1C(=O)c1ccccc1 (stereo not given) | -6.18% | –
93 | COCCNC(=O)C(c1ccc(C)o1)N(Cc1cccs1)C(=O)c1snc(C(N)=O)c1N (stereo not given) | -20.2% | –
94 | O=C(CSc1ncc(CO)n1Cc1ccc(F)cc1)NCc1ccco1 | -8.88% | –
95 | CN1CCN(c2ccc(NC(=O)c3ccccc3)cc2)CC1 | 0.495% | –
96 | Cc1c(CCC(=O)O)c(=O)oc2cc(OCc3ccc(Br)cc3)ccc12 | -1.89% | –
97 | NC(=O)C1CCCN(CC(=O)N2CCN(c3ccccc3)CC2)C1 (stereo not given) | -9.01% | –
98 | O=C(NNC(=O)c1csc(-c2cccnc2)n1)Nc1ccc(Cl)cc1 | -15% | –
99 | CSc1cccc(NC(=O)C2CCCN2S(=O)(=O)c2ccc3c(c2)CCC(=O)N3)c1 (stereo not given) | -21.6% | –
100 | CS(=O)(=O)N1CCN(c2cccc(Cl)n2)CC1 | 8.45% | –
101 | Cn1c(=O)c2c(ncn2CC(COCc2ccccc2Cl)OCc2ccccc2Cl)n(C)c1=O (stereo not given) | – | 25.9 µM (active)
102 | Cn1nc(-c2ccccc2)c2cc([N+](=O)[O-])ccc21 | -2.27% | –
103 | Cc1ccc(S(=O)(=O)N(C)C)cc1NC(=O)C1Cc2ccccc2CN1C(=O)c1ccco1 (stereo not given) | -0.982% | –
104 | COc1ccc(/C=C(\NC(=O)c2ccccc2)C(=O)NCCN2CCOCC2)cc1OC | 10.4% | –
105 | COCCNC(=O)c1ccc(S(=O)(=O)c2ccc(Cl)cc2)c(NC(C)=O)c1 | -7.56% | –
